Test results published in PubChem BioAssay (NCI).
About 83,000 compounds went through this panel and 20% of them were active in at least one assay; those are over-represented in the sample as a whole.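 96-well plates, one dose, 48 hours. Percent growth reported; active if below 10.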 Calls of active or inactive are those of the source.

Columns and labels:
Assay in all cases: NCI-60 one-dose screen, 48 h (100 = growth as untreated, 0 = no growth, -100 = all killed)
Conditions in all cases: 10 µM unless noted
[1] = tested on: SR leukemia
[2] = tested on: RPMI-8226 leukemia
[3] = tested on: OVCAR-8 ovarian
[4] = tested on: OVCAR-5 ovarian
[5] = tested on: OVCAR-4 ovarian
[6] = tested on: SK-OV-3 ovarian
[7] = tested on: IGROV1 ovarian
[8] = tested on: OVCAR-3 ovarian
[9] = tested on: HS 578T breast
[10] = tested on: NCI/ADR-RES ovarian
[11] = tested on: T-47D breast
[12] = tested on: BT-549 breast
[13] = tested on: MDA-MB-435 melanoma
[14] = tested on: SW-620 colon
[15] = tested on: MCF7 breast
[16] = tested on: HCT-116 colon
[17] = tested on: HCC-2998 colon
[18] = tested on: KM12 colon

Measured: growth

CC(=O)Nc1ccc2c(c1)c(NC(C)=O)nn2C(=O)Nc1ccc(Cc2ccccc2)cc1
inactive: [1] 98.7% | [2] 88.8% | [3] 71.8% | [4] 67.1% | [5] 89.4% | [6] 67.3% | [7] 83.2% | [8] 84.4% | [9] 56.9% | [10] 89.4% | [11] 82.5% | [12] 43% | [13] 82.2% | [14] 102% | [15] 89.6% | [16] 61% | [17] 78.8% | [18] 85.9%

COc1cc(C(=O)/C=C/c2c(C)n([O-])c3ccc(C)cc3[n+]2=O)cc(OC)c1OC
inactive: [4] 78.3% | [5] 36.9% | [6] 96% | [7] 73.7% | [8] 13.2% | [9] 52.8% | [10] 81.2% | [11] 17.6% | [12] 76.7% | [13] 60.1% | [15] 29.4% | [16] 15% | [17] 104% | [18] 34.8%
active: [1] -35.2% | [2] -17.3% | [3] 5.36% | [14] 0.477%

COc1cc2c(=O)n(CC3CCCCC3)c3c4cc[nH]c4ncc3c2cc1OC
inactive: [2] 34.5% | [3] 26.9% | [4] 52.3% | [5] 19.3% | [6] 47.7% | [7] 23.6% | [8] 38.7% | [10] 33.8% | [11] 44.9% | [12] 25.9% | [13] 55.3% | [14] 30.3% | [15] 19.8% | [16] 28.9% | [17] 62.3% | [18] 19%
active: [1] 6.22% | [9] -4.62%

Oc1ccccc1N=Cc1c(O)ccc2ccccc12
inactive: [1] 37.5% | [2] 26.5% | [3] 97.8% | [4] 87.3% | [5] 74.8% | [6] 84.6% | [7] 58.9% | [8] 64.2% | [9] 64.9% | [10] 56.8% | [11] 63% | [12] 54.5% | [13] 79.1% | [14] 85.7% | [15] 70.4% | [16] 70.6% | [17] 92.4% | [18] 59.1%

CNCCCn1c2c(c3ccc([N+](=O)[O-])cc3c1=O)C(=O)c1cc(OC)cnc1-2
active: [1] 2.17% | [2] -25.9% | [3] -14.9% | [4] 1.76% | [5] -25.9% | [6] -15.8% | [7] 0.722% | [8] -45.1% | [10] -28.8% | [11] -7.15% | [12] -25.6% | [13] -76.7% | [14] -34.1% | [15] 0.912% | [16] -53.9% | [18] -4.18%
inactive: [9] 15.6% | [17] 11.1%

Nc1cc2nc3ccccc3sc-2cc1=O
inactive: [2] 45.2% | [3] 64.4% | [4] 94.2% | [5] 73.3% | [6] 90.8% | [7] 54.7% | [8] 65.2% | [9] 85.1% | [10] 81.1% | [11] 71.1% | [12] 63.1% | [14] 84.7% | [15] 44.3% | [16] 72.7% | [17] 100% | [18] 80.8%
active: [1] 2.91% | [13] -68.2%

CCN(CC)c1ccc(/C=C/C2=[N+](C)c3ccccc3C2(C)C)cc1
active: [2] -20.9% | [6] -0.178% | [8] 5.97% | [12] 0.697% | [13] -1.89% | [15] 4.72% | [18] -28%
inactive: [1] 28.1% | [3] 24.7% | [4] 34.7% | [5] 40.6% | [7] 18.6% | [9] 27% | [10] 84.8% | [11] 14% | [14] 15.4% | [16] 13.1% | [17] 24.1%

CC[C@H](Nc1ncnc(N)c1C(N)=O)c1nc2cccc(NCc3ccc(C(=O)NO)cc3)c2c(=O)n1-c1ccccc1
inactive: [1] 12% | [2] 51% | [3] 69.4% | [4] 95.5% | [5] 99% | [6] 91.9% | [7] 71% | [8] 73.1% | [9] 69.7% | [10] 106% | [11] 42.1% | [12] 88.6% | [13] 81.8% | [14] 66.8% | [15] 82.8% | [16] 67% | [17] 86.1% | [18] 89.6%

C=C1CC[C@@H]2[C@](C)(COC(C)=O)[C@H](OC(C)=O)CC[C@@]2(C)[C@@H]1CC(Nc1ccc(S(=O)(=O)Nc2ccc(Cl)nn2)cc1)C1=CCOC1=O (stereo not given in full)
active: [1] -5.26% | [2] -19.2% | [8] -56.1% | [12] -9.45% | [13] 8.13% | [14] -37.7% | [16] -34.1%
inactive: [3] 16.9% | [4] 44.6% | [5] 30.8% | [6] 86.1% | [7] 43.3% | [9] 75.6% | [10] 16.7% | [11] 34.1% | [15] 16.8% | [17] 88.5% | [18] 27%

CCN(CC)CC#CCOC(=O)[C@]1(C)CCC[C@@]2(C)[C@H]1CC(C=O)=C1C=C(C(C)C)CC[C@@H]12
inactive: [1] 20.1% | [2] 27.8% | [3] 73.5% | [4] 82.7% | [5] 69.5% | [6] 73.4% | [7] 63.2% | [8] 69.1% | [9] 67.1% | [10] 70.9% | [11] 41.8% | [12] 53% | [13] 76.4% | [14] 57.2% | [15] 68.1% | [16] 36.1% | [17] 94.6% | [18] 55.3%

C=CC[N+]1(CCO)CCN=C1CCCCCCCCCCCCC (stereo not given)
active: [1] -39.7% | [2] -39.5% | [3] -74.3% | [4] -94.9% | [5] -25.9% | [6] -48.6% | [7] -82% | [8] -84.4% | [9] -36.5% | [10] -62% | [11] -39.2% | [12] -10.2% | [13] -78.1% | [14] -72.3% | [15] -72.3% | [16] -95.1% | [17] -91.1% | [18] -83.2%

CN1CCN(Cc2ccc(NC(=O)c3[nH]ncc3Nc3ncnc4c3CCC4)cc2)CC1
active: [1] -18.6% | [2] -9.23% | [4] -0.195% | [5] 6.83% | [8] -5.87% | [12] -7.15% | [14] 7.76% | [16] 5.79% | [18] 6.55%
inactive: [3] 11.9% | [6] 24.5% | [7] 19.2% | [9] 16.1% | [10] 71.7% | [11] 32.3% | [13] 29.6% | [15] 11.3%

O=C1c2ccccc2-c2nccc3cc(Cl)nc1c23
active: [1] -27.8% | [2] 4.08% | [5] -96.4% | [7] 0.315% | [8] -87.3% | [9] -7.62% | [11] -52.5% | [13] -73.7% | [14] -54% | [15] -59.5% | [16] -91%
inactive: [3] 51.1% | [4] 96.5% | [6] 97.5% | [10] 69% | [12] 58.5% | [18] 25.7%

COC(=S)SCN(CSC(=S)OC)c1ccc(Cl)cc1
inactive: [1] 123% | [2] 73.1% | [3] 91.3% | [4] 97.1% | [5] 87.6% | [6] 91.6% | [7] 95.4% | [8] 104% | [9] 88.4% | [10] 79.1% | [11] 70.1% | [12] 65.8% | [13] 95.3% | [14] 99.1% | [15] 73.5% | [16] 79.7% | [18] 98.2%

C#Cc1nc(Nc2cc(C)[nH]n2)c2ccccc2n1
active: [1] 3.84% | [2] -16.5% | [3] -19.2% | [4] -28.5% | [5] -55.2% | [7] -62.7% | [8] -71% | [9] -1.95% | [10] 9.77% | [11] -36.8% | [12] -34.9% | [13] -75.5% | [14] -25.6% | [15] -25.8% | [16] -12.7% | [18] -73.1%
inactive: [6] 21.1%

COc1cc(-c2c3sc(=O)[nH]c3nc3c2c(=O)[nH]n3C(C)C)cc2c1OCO2
inactive: [1] 81.5% | [2] 124% | [3] 108% | [4] 96.6% | [5] 86% | [6] 114% | [7] 101% | [8] 114% | [9] 105% | [10] 102% | [11] 105% | [12] 105% | [13] 104% | [14] 104% | [15] 91.7% | [16] 106% | [18] 101%

Nc1nc2c(c3ncccc13)C(c1cccc(Br)c1)Cc1ncccc1-2 (stereo not given)
inactive: [2] 34% | [3] 26.6% | [4] 50.6% | [5] 58% | [6] 16.5% | [7] 42% | [9] 37.2% | [10] 11.4% | [11] 29.3% | [12] 24.8% | [14] 29.1% | [15] 16.5% | [16] 11.5% | [18] 18.4%
active: [1] 2.96% | [8] -8.61% | [13] 1.43%
